Whole data set: some 25,000 sequences, median “ln(normalized median fluorescence intensity)” near 9.3, cut for the highest 2% near 10. For the sample, the highest values were picked, then their nearest neighbours and some sequences at random.
Test system: PF3D7_0420300 AP2 domain 1 (GST-tagged)
Experiment: gcPBM binding intensity (ln(normalized median fluorescence intensity)); higher = stronger DNA binding
How it was run: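 Alexa488 anti-GST antibody, scanned at 488 nm, detected GST-tagged P. falciparum DNA-binding domains that had been expressed in E. coli and incubated for 1 h on an Agilent 4 × 180k array. The array carried primer-extended double-stranded 36-bp intergenic genomic probes and negative controls. Binding intensity is the highest Masliner-normalised natural-log median intensity across replicate spots of either orientation of each probe.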

Sequence	gcPBM binding intensity (ln)
ATGAATTTATTACATTGTACATTTTTAAAAGGTTAC [XGTACX_site124]	9.11
TTGGCATACAGACACACACACACACGCCCACATATA [CACACA_site6425]	10.2
TAAATAAATTATTTTCGTACTTATTTATTTTAATTA [XGTACX_site283]	9.03
CTAGCAAATACATACACACACACACCCATACATATA [CACACA_site3496]	10.3
GCTAGTTTTTTTTGGCGTACAGTACCGGTTTACTTT [XGTACX_site2606]	9.42
TATAAAAATAAAAAAAGTACACATAAAAATATATAT [XGTACX_site5189]	9.62
AAAAGAGAAATGGGCACACACACACCGATTATATAT [CACACA_site4942]	10.2
AGTATACACGAACACACACACACATATATAAATATA [CACACA_site6913]	10.3
TTTTCAGAAAAGAGAAACTTTATTTTTCACAACCGA [TGCATGCA_negctrl_site389]	8.85
ACCCATATAATATATACACACATATATATATATATA [CACACA_site4731]	9.52
TATGTGCACCCATATACACACACAAATACAATGATA [CACACA_site8295]	9.81
CATATATACGCATACACACACACACCCACACCCACA [CACACA_site1725]	10.2
CATACATACAAACACACACACATATAAATACATACA [CACACA_site4625]	10.2
CACAAAAATAAACACACACACATATATATTTATTAT [CACACA_site5923]	10.2
TACATATATATAAATACACACACACCCACCTTATAA [CACACA_site9346]	10.1
TCTTAAAAAATAGGGACACGTAAATATAATATATAA [CACACA_negctrl_site554]	9.4
AATAAATATATAAATACACACAAACATACATATATA [CACACA_site9340]	9.96
ATATAATTATATTCCATACACACATATATTTAAAGG [CACACA_site2958]	9.42
TGTTTAACATTTATATGTACATATATTCACATATTA [XGTACX_site342]	9.29
TTGGCATACGGACACACACACACACCCAGACATATA [CACACA_site4492]	10.2
ATATAAATAAACAGGTGTACTATAATGTTCATAGTA [XGTACX_site1553]	9.47
TAATTTTTTTAAAAGCGTACATTTAAAAAAAAATAT [XGTACX_site2736]	8.76
TAATAAACCAAACTAAACAATATATCAAAAAGCACA [CACACA_negctrl_site269]	9.75

Sequence	gcPBM binding intensity (ln)
AGATAAAATAAATACACACACATAAATACGTACAAA [CACACA_site4739]	10.2
AAAAACTAACTGTATTGTACTCTCTTATAAATTCAC [XGTACX_site8967]	9.15
TAATTTTTAATTGTAGCATGCAGTATTTTTAAATAT [TGCATGCA_site140]	8.97
CGTGGGAGCGGACACACACACACACCCATATATATA [CACACA_site4340]	10.1
AAAAAAATGAAACACACACACACATATATATATATA [CACACA_site1043]	9.93
AAAAAAAAAATATACACACACACATACCCATAAATA [CACACA_site5981]	9.99
CCCATGCATTTTTGCACACACATATATTTATAAATA [CACACA_site6785]	9.58
AAATAAATAATATGTAAACACACAAAAAATAAAAAT [CACACA_site8307]	9.72
TATTTGGGTATTTTTACACACATTAAAATATATATA [CACACA_site5800]	9.33
TGCAAGGAACAACACACACACACATAAATGTATATA [CACACA_site8149]	10.2
TATACATACACATACACACATACACCCATACACATA [CACACA_site1746]	9.93
TTTATATAACAACAAAATGGAAATATATATGTATGT [TGCATGCA_negctrl_site98]	9.53
GAAATGGGTAAACATACACACACACCGATATATATA [CACACA_site8610]	9.93
TATATTTATTATAACACACACATATAAATATTATAG [CACACA_site6726]	9.67
ATTAGTTTTATATATAGTACATATAATTTTGAAGGT [XGTACX_site7445]	9.2
GATGTGTAAATAAGGATATATAACAATCAACAAAAC [XGTACX_negctrl_site494]	9.72
AAAAAAAAAAGACACACACACACACTAATACATACA [CACACA_site6473]	10.2
ATATATATATATATATGTACACATATATATACTCAC [XGTACX_site8043]	9.37
TATACTTTATATATTTTGTATATATATTTTTTTTAT [TGCATGCA_negctrl_site530]	9.34
GGCATACACGAACACACACACACACGCACATATATA [CACACA_site6426]	10.3
AAGAGAAAAATATATACACACACATAAATATATACA [CACACA_site8573]	9.96
CACATACAGATATATACACACAAATATAAATACACA [CACACA_site6512]	9.98
TACTTACCAAAATACACACACACACTAGATATATAA [CACACA_site5096]	10.3

Sequence	gcPBM binding intensity (ln)
TATATACGCAAACACACACACACATACACCCACATA [CACACA_site1724]	10.2
AAAAAATCAAAACACACACACACACTAGAAAAAAAA [CACACA_site4909]	10.3
TTGTTTCTCTTTAAAAGTACAAAAATGGTTACATAT [XGTACX_site3109]	8.95
TATATTTAGTAAAAAGGTACCATTCTTATTTATATT [CACACA_negctrl_site1165]	9.13
TTTCCCCCATATAATGAACACACACCCTCCTCATAA [CACACA_site8110]	9.85
AAAAAAAAAAAAAACACACACACAAATACAAATACA [CACACA_site414]	10.1
CAAGCACACGGACACACACACACACGCGCACGCACA [CACACA_site6307]	10.2
TATACATACATACATACACACACACCGATATATACA [CACACA_site8184]	10.2
AAAAAAAAAAAAAAAAGTACGTATCAAAGCATCAAA [XGTACX_site880]	9.42
TACATACACAAATACACACACAAATACATACACAAA [CACACA_site704]	10.1
TAGTTATCACATTGCACACACATTTCCTTTTACATT [CACACA_site7589]	10
GAGTAAAAATTAAAATGTACATATTATATATATTTA [XGTACX_site1319]	9.09
AAAAAAAAAAAACACACACACACACTAGTACATACA [CACACA_site4551]	10.2
GGAAGGATATAACATACACACACACCCATATATATA [CACACA_site9376]	10
AAAAAACACGGACACACACACATATACATACATACA [CACACA_site5470]	10.1
GAAATACCGGAAAGCAAACACACATTTTAAAACCAT [CACACA_site3861]	9.68
AAAAATTCAATAGGACGTACTAAAACATTCATTAAT [XGTACX_site1712]	9.34
AAAACAGACAAACACACACACACATATATATATATA [CACACA_site3393]	10
CACAAAAAGAAACACACACACATATATATATATATA [CACACA_site999]	9.73
TAAAGGCAAACAAACACACACACATATATACATATA [CACACA_site2123]	10.2
GTTACACCAACAAACACACACACACCGACACCCAAA [CACACA_site5361]	10.1
ACATATTATAGGAATACACACAAAAACTTATCGGTA [CACACA_site7587]	9.87
AAACCGTGGGAGCACACACACACACGCGCACATATA [CACACA_site6288]	10.1

Sequence	gcPBM binding intensity (ln)
TGGAAAAATAGGCACACACACATATATACATATATA [CACACA_site1297]	10
CATATACACGAACACACACACACACGCACAAAAAAA [CACACA_site6376]	10.2
ATGTACCTATTTCATACACACACACCCACAAACAAA [CACACA_site8232]	10
TACATACAGAAACACACACACACATATATATATATA [CACACA_site2919]	10
AAATTTACAATACATTGTACATATTAATAATATTCC [XGTACX_site3646]	9.17
ATAAATACTAAAAATGAAATATAGAAAATAGCAATA [CACACA_negctrl_site501]	9.61
AATGCCTTGTTGAGGTGTACTGAATGTTATTTTAAT [XGTACX_site3255]	9.19
AACAAAATAAAACACACACACAAATGTACATATATA [CACACA_site2424]	10.2
ATTAAATATATTTTGCGTACACAAAAAAATACGTTC [XGTACX_site3862]	9.15
AAATATAATAAAATGACACACGCATATATATATATA [CACACA_site8900]	9.38
GGCAACATTTGAAACACACACACATACAAACAAACA [CACACA_site3307]	9.97
ATTTAATACAAATACACACACAAATAAATACAGATA [CACACA_site5956]	10.2
TTTTTTTTTTTTTGTAGTACATTATGTATATTTTTA [XGTACX_site7810]	9.23
CAAAAAAACAAACACACACACACACCGATATATATA [CACACA_site9218]	10.2
AATATGTGAATATAATCACACACAATACGGAAACAC [CACACA_site8875]	10.1
AAAAAAAAAAAAGAAACACACACATATATATATATA [CACACA_site8525]	9.69
TAATAAATAGGACACACACACATATATATATATTAT [CACACA_site4891]	10.1
TTTTATATATATTATACACACAAGGAAAAAAAAAAA [CACACA_site3677]	9.53
TTTGAAGGAAGGGGGGGAGGGGCCATAACAAAGGAA [GTGCAC_negctrl_site408]	10.4
CATATAAAAATGTGCACACACACACCGATATATATT [CACACA_site4940]	10.1
CAAACACCCAAACACACACACACATACATACATACA [CACACA_site8044]	10.2
AAAAAGGAGAAACACACACACACACCCATATATATA [CACACA_site905]	10.2

Source: the supplement of paper PMC11417369
